Measurements taken from PubChem BioAssay (EPA / NIEHS).
Records with an inconclusive call do not appear. Activity calls are given as the source filed them. Rule for the calls, unless noted: active = hit-call score of the fitted dose curve at least 0.9, where 1 is the maximum; inconclusive = response in the unintended direction; inactive = score below 0.9.

Experiments:
[1] = ATG_M_19_CIS: Attagene CIS-FACTORIAL HepG2 Assay for M19 Transcription Factor (Internal Marker) (AID 2282939; active = hit-call score of the fitted dose curve at least 0.9, where 1 is the maximum; inactive = score below 0.9); conditions: HepG2 Attagene CIS-FACTORIAL M19 internal marker reporter; actives raise or lower the signal
How it was run: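 HepG2 cells transiently transfected with cis-regulated multiplexed reporter units, dosed 24 h. Reporter mRNA quantified by RT-PCR and capillary electrophoresis; internal background marker fitted bidirectionally versus DMSO.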

[2] = ATG_GATA_CIS: Attagene CIS-FACTORIAL HepG2 Assay for human GATA Binding Protein (AID 2282944; active = hit-call score of the fitted dose curve at least 0.9, where 1 is the maximum; inactive = score below 0.9); conditions: HepG2 GATA cis-element reporter, Attagene multiplex mRNA; actives raise or lower the signal
How it was run: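 HepG2 cells transiently transfected with multiplexed cis-element reporter units measure endogenous GATA activity; after 24 h compound exposure, reporter mRNA quantified by RT-PCR and capillary electrophoresis. Changes fitted in both directions vs DMSO.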

[3] = ATG_GRE_CIS: Attagene CIS-FACTORIAL HepG2 Assay for human Glucocorticoid Response Elements (GRE) (AID 2282947; active = hit-call score of the fitted dose curve at least 0.9, where 1 is the maximum; inactive = score below 0.9); conditions: HepG2 GRE cis-reporter, Attagene multiplex mRNA; actives raise or lower the signal
How it was run: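 Read-out: fluorescent reporter-transcript fragments separated by capillary electrophoresis after RT-PCR. Transiently transfected HepG2 cells carrying cis-element-driven reporter units were dosed for 24 h; gain or loss of signal fitted against DMSO control.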

[4] = ATG_PBREM_CIS: Attagene CIS-FACTORIAL HepG2 Assay for human Phenobarbital-responsive Enhancer Module (PBREM) (AID 2282955; active = hit-call score of the fitted dose curve at least 0.9, where 1 is the maximum; inactive = score below 0.9); conditions: HepG2 PBREM cis-reporter, Attagene multiplexed transcription; actives raise or lower the signal
How it was run: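 HepG2 cells transiently transfected with multiple cis-regulated reporter transcription units; endogenous factor activity at the PBREM element measured as reporter mRNA 24 h after dosing, via RT-PCR and capillary electrophoresis of fluorescent fragments; bidirectional fitting versus DMSO.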

[5] = ATG_TA_CIS: Attagene CIS-FACTORIAL HepG2 Assay for human TA Basal Promoter (AID 2282964; active = hit-call score of the fitted dose curve at least 0.9, where 1 is the maximum; inactive = score below 0.9); conditions: HepG2 Attagene CIS-factorial TA basal promoter reporter; actives raise or lower the signal
How it was run: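 HepG2 cells transiently transfected with multiple reporter units under cis promoter elements, reporting endogenous transcription factor activity; this endpoint tracks the TA basal promoter as background control. Reporter mRNA after 24 h dosing measured by RT-PCR/capillary electrophoresis; bidirectional fits versus DMSO.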

[6] = target: Hepatocyte nuclear factor 4-alpha (Homo sapiens) (UniProt P41235); experiment: ATG_HNF4a_TRANS: Attagene TRANS-FACTORIAL HepG2 Assay for human Hepatocyte Nuclear Factor 4 alpha (HNF4a) (AID 2282982); conditions: HepG2 HNF4a transactivation reporter, mRNA readout
Hepatocyte nuclear factor 4-alpha (Homo sapiens), sequence (P41235 whole entry, looked up): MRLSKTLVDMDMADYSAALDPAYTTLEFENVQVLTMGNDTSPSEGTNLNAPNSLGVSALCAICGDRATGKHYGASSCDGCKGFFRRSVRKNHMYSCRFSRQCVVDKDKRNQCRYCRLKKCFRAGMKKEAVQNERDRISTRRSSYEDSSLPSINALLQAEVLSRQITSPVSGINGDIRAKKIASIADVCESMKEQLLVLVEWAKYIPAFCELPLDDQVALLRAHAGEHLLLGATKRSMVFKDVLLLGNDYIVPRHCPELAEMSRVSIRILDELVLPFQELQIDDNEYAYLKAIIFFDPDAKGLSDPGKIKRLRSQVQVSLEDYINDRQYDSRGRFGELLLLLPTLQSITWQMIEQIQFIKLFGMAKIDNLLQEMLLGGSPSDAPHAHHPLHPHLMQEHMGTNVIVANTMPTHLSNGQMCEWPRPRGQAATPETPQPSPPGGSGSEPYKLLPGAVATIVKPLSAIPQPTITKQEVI
How it was run: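 Transient MRTU transfection of HepG2, 24 h dosing. Readout: reporter mRNA via RT-PCR + capillary electrophoresis, fluorescence; activity fit upward relative to DMSO control.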

[7] = ATG_M_32_TRANS: Attagene TRANS-FACTORIAL HepG2 Assay for M32 Transcription Factor (Internal Marker) (AID 2282984); conditions: HepG2 Attagene TRANS M32 internal marker reporter
How it was run: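 Read-out: fluorescent reporter cDNA fragments resolved by capillary electrophoresis after RT-PCR of total RNA. Transfected HepG2 cells were exposed to chemical for 24 h. Activity scored in the positive direction relative to DMSO.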

[8] = ATG_NFI_CIS: Attagene CIS-FACTORIAL HepG2 Assay for human Nuclear Factor I (NFI) (AID 2282989; active = hit-call score of the fitted dose curve at least 0.9, where 1 is the maximum; inactive = score below 0.9); conditions: HepG2 cis-regulatory reporter, NFI response element transcription; actives raise or lower the signal
How it was run: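 Endogenous TF activity in HepG2 cells transiently transfected with cis-element-driven multiplexed reporter units, read 24 h after dosing. Reporter mRNA quantified by RT-PCR, 6-FAM labelling, HpaI digestion and capillary electrophoresis; bidirectional fit versus DMSO.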

[9] = ATG_NF_kB_CIS: Attagene CIS-FACTORIAL HepG2 Assay for human Nuclear Factor Kappa B (NF-kB) (AID 2282991; active = hit-call score of the fitted dose curve at least 0.9, where 1 is the maximum; inactive = score below 0.9); conditions: HepG2 Attagene cis-factorial NF-kB reporter mRNA; actives raise or lower the signal
How it was run: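 HepG2 cells transiently transfected with multiplexed cis-element reporter units measuring endogenous transcription factor activity; reporter mRNA read 24 h after dosing by RT-PCR, fluorescent labelling, HpaI digestion and capillary electrophoresis. Bidirectional fit against DMSO baseline.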

[10] = target: Retinoic acid receptor RXR-alpha (Homo sapiens) (UniProt P19793); experiment: ATG_RXRa_TRANS: Attagene TRANS-FACTORIAL HepG2 Assay for human Retinoid X Receptor alpha (RXRa) (AID 2283012)
Retinoic acid receptor RXR-alpha (Homo sapiens), sequence (P19793 whole entry, looked up, the tested form may be a part): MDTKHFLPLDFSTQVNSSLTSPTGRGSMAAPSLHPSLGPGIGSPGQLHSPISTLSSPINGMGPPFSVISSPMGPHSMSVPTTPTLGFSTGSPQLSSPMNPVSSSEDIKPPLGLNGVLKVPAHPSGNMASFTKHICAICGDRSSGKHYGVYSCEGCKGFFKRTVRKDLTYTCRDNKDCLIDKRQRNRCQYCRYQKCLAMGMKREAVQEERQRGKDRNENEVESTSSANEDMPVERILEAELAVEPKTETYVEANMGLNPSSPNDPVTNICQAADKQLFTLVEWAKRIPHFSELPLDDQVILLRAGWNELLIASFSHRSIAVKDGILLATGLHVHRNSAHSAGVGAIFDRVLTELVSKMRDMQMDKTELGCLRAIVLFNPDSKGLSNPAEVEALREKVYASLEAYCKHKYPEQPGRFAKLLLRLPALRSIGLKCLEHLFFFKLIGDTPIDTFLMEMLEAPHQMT
How it was run: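 Chimeric NR-GAL4 trans-activation in HepG2, 24 h treatment; reporter transcripts quantified by fluorescence on capillary electrophoresis, analysed for upward change from DMSO.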

[11] = target: human Retinoid X Receptor beta (RXRb), RXRB (gene 6257) (UniProt P28702); experiment: ATG_RXRb_TRANS: Attagene TRANS-FACTORIAL HepG2 Assay for human Retinoid X Receptor beta (RXRb) (AID 2283013)
human Retinoid X Receptor beta (RXRb), RXRB (gene 6257), sequence (P28702 whole entry, looked up, the tested form may be a part): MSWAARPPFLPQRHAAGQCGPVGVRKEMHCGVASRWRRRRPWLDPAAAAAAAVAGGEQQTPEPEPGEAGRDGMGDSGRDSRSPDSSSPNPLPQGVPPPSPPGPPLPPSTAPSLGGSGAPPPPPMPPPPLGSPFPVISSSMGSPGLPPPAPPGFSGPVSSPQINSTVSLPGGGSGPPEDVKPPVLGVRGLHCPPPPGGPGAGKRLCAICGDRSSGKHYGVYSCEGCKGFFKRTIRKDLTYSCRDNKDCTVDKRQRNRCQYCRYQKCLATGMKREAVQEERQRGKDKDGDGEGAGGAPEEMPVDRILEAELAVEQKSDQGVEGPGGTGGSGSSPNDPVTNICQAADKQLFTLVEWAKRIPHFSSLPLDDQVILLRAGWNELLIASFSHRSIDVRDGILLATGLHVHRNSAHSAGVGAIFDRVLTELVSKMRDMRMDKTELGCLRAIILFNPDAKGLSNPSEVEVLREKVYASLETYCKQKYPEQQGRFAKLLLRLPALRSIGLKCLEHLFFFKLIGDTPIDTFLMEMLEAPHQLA
How it was run: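 After a 24 h incubation with test chemical, transfected HepG2 cells carrying NR-Gal4 fusions and GAL4-UAS reporter transcription units yield RNA whose reporter cDNA is FAM-labelled, HpaI-cut and sized by capillary electrophoresis; increases over DMSO are scored.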

[12] = target: human Vitamin D Receptor (VDR), VDR (gene 7421) (UniProt P11473); experiment: ATG_VDR_TRANS: Attagene TRANS-FACTORIAL HepG2 Assay for human Vitamin D Receptor (VDR) (AID 2283022)
human Vitamin D Receptor (VDR), VDR (gene 7421), sequence (P11473 whole entry, looked up, the tested form may be a part): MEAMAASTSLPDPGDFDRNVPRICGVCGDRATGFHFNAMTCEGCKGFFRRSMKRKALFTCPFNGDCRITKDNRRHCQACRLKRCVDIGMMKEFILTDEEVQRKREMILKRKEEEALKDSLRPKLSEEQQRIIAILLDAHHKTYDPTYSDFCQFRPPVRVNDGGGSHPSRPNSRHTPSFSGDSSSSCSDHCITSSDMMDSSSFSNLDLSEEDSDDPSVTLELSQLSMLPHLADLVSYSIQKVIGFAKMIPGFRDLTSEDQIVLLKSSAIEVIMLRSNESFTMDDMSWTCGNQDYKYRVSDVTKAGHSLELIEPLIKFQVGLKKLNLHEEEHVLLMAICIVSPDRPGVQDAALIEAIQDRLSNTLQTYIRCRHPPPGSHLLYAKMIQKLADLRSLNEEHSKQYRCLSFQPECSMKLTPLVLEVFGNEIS
How it was run: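 Fluorescence of labelled reporter cDNA fragments, resolved by capillary electrophoresis, gives mRNA induction after 24 h treatment of HepG2 cells carrying transfected Gal4-fusion reporter units. Activity is fitted in the positive direction with DMSO as baseline.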

[13] = TOX21_p53_BLA_p2_viability: Viability Assessment in the Tox21 HCT-116 p53 Agonism Beta-lactamase Assay, Phase 2 (AID 2283591);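 note: compound exposure lasted 16 h at 37 °C; actives lower the ATP signal meaning cytotoxicity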
How it was run: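 HCT116 p53-bla cells, 4000/well, dosed after 5 h plating (217-fold dilution of DMSO stocks) and incubated 16 h at 37C. Viability taken as cellular ATP by CellTiter-Glo luminescence after 30 min RT; signal loss marks cytotoxicity.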

[14] = target: Cellular tumor antigen p53 (Homo sapiens) (UniProt P04637); experiment: TOX21_p53_BLA_p2_ratio: Tox21 HCT-116 p53 Agonism Beta-lactamase Assay, Ratio, Phase 2 (AID 2283592)
Cellular tumor antigen p53 (Homo sapiens), sequence (P04637 whole entry, looked up): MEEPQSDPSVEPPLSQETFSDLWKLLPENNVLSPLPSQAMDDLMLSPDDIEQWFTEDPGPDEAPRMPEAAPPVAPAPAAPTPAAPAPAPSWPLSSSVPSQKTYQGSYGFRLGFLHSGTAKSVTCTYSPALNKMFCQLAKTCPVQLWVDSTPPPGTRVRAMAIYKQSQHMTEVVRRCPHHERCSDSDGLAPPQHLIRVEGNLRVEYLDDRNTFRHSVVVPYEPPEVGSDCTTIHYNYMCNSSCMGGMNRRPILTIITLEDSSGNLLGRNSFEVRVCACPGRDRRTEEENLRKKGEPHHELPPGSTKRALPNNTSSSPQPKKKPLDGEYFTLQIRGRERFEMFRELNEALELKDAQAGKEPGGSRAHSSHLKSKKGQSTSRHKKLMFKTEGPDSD
How it was run: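 Cleaved-to-uncleaved substrate ratio (460 vs 530 nm) measured in HCT116 cells with an inducible beta-lactamase reporter linked to p53 activity. Compounds incubated 16 h at 37C before 2 h room-temperature CCF4-AM loading.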

[15] = target: Cellular tumor antigen p53 (Homo sapiens) (UniProt P04637); experiment: TOX21_p53_BLA_p5_ratio: Tox21 HCT-116 p53 Agonism Beta-lactamase Assay, Ratio, Phase 5 (AID 2283599)
How it was run: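 HCT-116 p53-bla cells (4000/well) plated 5 h, dosed with compound (217-fold DMSO dilution) for 16 h at 37 C; CCF4-AM substrate 2 h at room temperature. Activity is the 460/530 nm emission ratio (405 nm excitation), fitted in gain-of-signal direction versus DMSO.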

[16] = target: Cellular tumor antigen p53 (Homo sapiens) (UniProt P04637); experiment: TOX21_p53_BLA_p4_ratio: Tox21 HCT-116 p53 Agonism Beta-lactamase Assay, Ratio, Phase 4 (AID 2283601)
How it was run: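 HCT-116 p53 beta-lactamase reporter cells (4000/well) preincubated 5 h, then compound (217-fold dilution of DMSO stock) for 16 h at 37C. CCF4-AM substrate added 2 h at room temperature; 460/530 nm emission ratio fitted upward versus DMSO.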

[17] = target: Paired box protein Pax-6 (Homo sapiens) (UniProt P26367); experiment: ATG_Pax6_CIS: Attagene CIS-FACTORIAL HepG2 Assay for human Paired Box 6 (PAX6) (AID 2282956; active = hit-call score of the fitted dose curve at least 0.9, where 1 is the maximum; inactive = score below 0.9); conditions: HepG2 CIS-FACTORIAL PAX6 reporter transcription, RNA readout; actives raise or lower the signal
Paired box protein Pax-6 (Homo sapiens), sequence (P26367 whole entry, looked up): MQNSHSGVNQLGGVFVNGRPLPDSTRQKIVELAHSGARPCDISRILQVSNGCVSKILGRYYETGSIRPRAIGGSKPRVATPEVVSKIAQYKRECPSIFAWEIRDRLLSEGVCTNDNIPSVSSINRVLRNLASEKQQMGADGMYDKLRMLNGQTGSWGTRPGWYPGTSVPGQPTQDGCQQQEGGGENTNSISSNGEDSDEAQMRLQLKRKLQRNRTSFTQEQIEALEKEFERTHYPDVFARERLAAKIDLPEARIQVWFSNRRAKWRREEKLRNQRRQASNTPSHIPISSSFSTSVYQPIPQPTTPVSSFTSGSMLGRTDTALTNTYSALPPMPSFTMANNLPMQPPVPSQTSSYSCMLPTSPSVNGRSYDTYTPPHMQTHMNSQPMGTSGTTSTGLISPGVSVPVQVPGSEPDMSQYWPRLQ
How it was run: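 Fluorescent RT-PCR products separated by capillary electrophoresis report PAX6-linked promoter mRNA in HepG2 cells 24 h post-dose. Curves fitted bidirectionally, DMSO as negative control.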

[18] = target: Hepatocyte nuclear factor 6 (Homo sapiens) (UniProt Q9UBC0); experiment: ATG_HNF6_CIS: Attagene CIS-FACTORIAL HepG2 Assay for human Hepatocyte Nuclear Factor 6 (HNF6) (AID 2282952; active = hit-call score of the fitted dose curve at least 0.9, where 1 is the maximum; inactive = score below 0.9); conditions: HepG2 Attagene cis-factorial HNF6 reporter transcription; actives raise or lower the signal
Hepatocyte nuclear factor 6 (Homo sapiens), sequence (Q9UBC0 whole entry, looked up): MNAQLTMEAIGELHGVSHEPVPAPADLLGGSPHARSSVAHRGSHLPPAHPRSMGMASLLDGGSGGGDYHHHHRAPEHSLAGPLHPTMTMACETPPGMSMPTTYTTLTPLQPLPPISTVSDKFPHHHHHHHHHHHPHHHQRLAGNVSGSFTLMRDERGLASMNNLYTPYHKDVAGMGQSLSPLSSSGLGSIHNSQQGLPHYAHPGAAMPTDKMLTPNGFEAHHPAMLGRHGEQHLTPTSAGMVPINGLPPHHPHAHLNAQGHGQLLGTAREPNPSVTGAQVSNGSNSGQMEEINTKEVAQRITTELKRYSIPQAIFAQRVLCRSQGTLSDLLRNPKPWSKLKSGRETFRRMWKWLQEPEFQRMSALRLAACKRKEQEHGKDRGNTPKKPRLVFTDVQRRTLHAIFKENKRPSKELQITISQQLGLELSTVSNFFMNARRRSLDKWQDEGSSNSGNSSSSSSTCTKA
How it was run: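 Endogenous transcription factor activity in human HepG2 liver cells was captured through cis-regulated reporter constructs. After 24 h treatment, reporter mRNA was measured by RT-PCR with capillary electrophoresis, and activity was fitted in both directions relative to DMSO.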

[19] = target: Cellular tumor antigen p53 (Homo sapiens) (UniProt P04637); experiment: TOX21_p53_BLA_p3_ratio: Tox21 HCT-116 p53 Agonism Beta-lactamase Assay, Ratio, Phase 3 (AID 2283596)
How it was run: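 Cells were seeded at 4000/well, rested 5 h at 37C, then dosed with DMSO compound solutions (217-fold dilution) for 16 h. CCF4-AM substrate was loaded for 2 h at room temperature, and the 460/530 nm emission ratio was fitted for gain of signal versus DMSO.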

[20] = ATG_M_06_TRANS: Attagene TRANS-FACTORIAL HepG2 Assay for M06 Transcription Factor (Internal Marker) (AID 2282983); conditions: HepG2 Attagene TRANS M06 internal marker reporter;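 note: reporter transcript level by RT-PCR then capillary electrophoresis fluorescence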
How it was run: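 Human liver HepG2 cells bearing transiently transfected chimeric NR-GAL4 reporter units were treated with chemicals for 24 h. Total RNA was reverse-transcribed, reporter sequences amplified and labelled, then quantified by capillary electrophoresis. Activity was fitted upward relative to DMSO.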

Measured: AC50

CCCCCC1CCCC(=O)O1 (stereo not drawn)
inactive: [1] | [2] | [3] | [4] | [5] | [6] | [7] | [8] | [9] | [10] | [11] | [12] | [13] | [14] | [15] | [16]

CC1=C(CC(=O)O)c2cc(F)ccc2/C1=C\c1ccc(S(C)=O)cc1 (stereo not drawn)
inactive: [1] | [3] | [17] | [7] | [8] | [9] | [10] | [11] | [13] | [15]
active: [4] 26 µM

O=C(O)Cc1c[nH]c2ccccc12
active: [11] 73.7 µM
inactive: [1] | [3] | [18] | [4] | [5] | [6] | [7] | [8] | [10] | [13] | [14] | [19] | [15] | [16]

O=C(OCc1ccccc1)c1ccccc1
inactive: [1] | [2] | [3] | [4] | [5] | [6] | [20] | [7] | [8] | [9] | [10] | [11] | [12]

COc1c2occc2cc2ccc(=O)oc12
inactive: [1] | [3] | [17] | [5] | [20] | [10] | [13] | [14] | [19] | [15] | [16]
active: [11] 100 µM

COC(=O)/C=C\C(=O)OC
active: [3] 128 µM | [18] 128 µM
inactive: [1] | [2] | [4] | [17] | [5] | [6] | [20] | [8] | [11] | [12] | [14] | [15]

O=C(O)/C=C/C(=O)O
inactive: [1] | [2] | [3] | [18] | [4] | [17] | [20] | [7] | [8] | [9] | [12]

CCCCn1cc[n+](C)c1
inactive: [1] | [2] | [17] | [5] | [6] | [20] | [10] | [11]

CCCCNC(N)=O
inactive: [1] | [2] | [3] | [18] | [4] | [17] | [5] | [20] | [8] | [9] | [10] | [11] | [12] | [13] | [14] | [19] | [16]

CN(C)N=Nc1ccccc1
inactive: [1] | [2] | [17] | [6] | [7] | [8] | [9] | [10] | [11] | [19] | [16]
